The values that follow come from PubChem BioAssay AID652096 (National Center for Advancing Translational Sciences (NCATS), 2013).

Activity calls are given as the source filed them.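 The calls were made as follows: active = fold change of 2 or more in glucocerebrosidase protein level on Western blot; inactive = the rest.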

Lysosomal acid glucosylceramidase (Homo sapiens), sequence (P04062 40-536 N409S): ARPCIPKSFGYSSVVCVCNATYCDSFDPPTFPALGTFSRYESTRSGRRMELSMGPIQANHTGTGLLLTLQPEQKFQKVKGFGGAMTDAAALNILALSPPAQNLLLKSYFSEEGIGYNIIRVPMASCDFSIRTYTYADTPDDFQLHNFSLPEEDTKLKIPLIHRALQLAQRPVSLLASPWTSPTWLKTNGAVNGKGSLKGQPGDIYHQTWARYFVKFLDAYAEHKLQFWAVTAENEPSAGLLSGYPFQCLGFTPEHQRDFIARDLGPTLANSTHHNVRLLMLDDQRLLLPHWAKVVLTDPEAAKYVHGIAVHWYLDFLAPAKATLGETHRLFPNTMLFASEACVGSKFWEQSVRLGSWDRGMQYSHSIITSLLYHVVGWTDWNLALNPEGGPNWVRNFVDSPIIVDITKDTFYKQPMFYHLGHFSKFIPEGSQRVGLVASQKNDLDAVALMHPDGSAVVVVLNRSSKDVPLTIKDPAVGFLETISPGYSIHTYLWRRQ

This test has as its target Lysosomal acid glucosylceramidase (Homo sapiens) (UniProt P04062). Put plainly: Extended Characterization of Activators of N370S glucocerebrosidase as a Potential Chaperone Treatment of Gaucher Disease: Western Blot. The settings on record: Patient cells, GCase protein level, active compounds read high. From the text: Glucocerebrosidase (GCase) catalyzes the hydrolysis of beta-glucocerebroside to glucose and ceramide in lysosomes. Mutations in the glucocerebrosidase gene result in Gaucher disease, an autosomal recessive lysosomal storage disorder. Many of the mutations encountered in patients with Gaucher disease are missense alterations that may cause misfolding, decreased stability and/or mistrafficking of this lysosomal protein. […] These inhibitors include iminosugar analogs and other inhibitors that were discovered as part of previous work. However, the enhancement of enzyme activity by the chaperone action of an enzyme inhibitor must be balanced against the direct inhibition of the enzyme. […] In this extended characterization of our probe, we have further characterized the activity of our probe in relevant models. In this Western Blot assay, we examined the effects of compounds to increase GCase activity. NIH Chemical Genomics Center [NCGC] NIH Molecular Libraries Probe Production Centers Network [MLPCN] MLPCN Grant: MH086442 Assay Submitter (PI): Ellen Sidransky, NHGRI
The cells were plated and exposed to the compounds. Cells were harvested and the cell extracts were subjected to SDS-PAGE and Western blotting procedures to evaluate the extent of upregulation of GCase activity.
A general note: In western blotting, separated proteins are transferred to a membrane and probed.
As for `C#Cc1ccc(NC(=O)c2cnn3c(C)cc(C)nc23)cc1`, the fold change is 2 (active).
